For 9 compounds, growth results are on record in PubChem BioAssay (NCI).

Each structure is given as a SMILES string. Compounds without any hit were thinned out: in the full panel of roughly 83,000, 20% have a hit.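 Assay: single dose, 48 h. Readout: percent growth (0 = no net growth; negative = cell death). Active: <10.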 Unmarked numbers belong to inactive results. The source made the active and inactive calls.

Some test systems named below: SR leukemia; OVCAR-8 ovarian; OVCAR-5 ovarian; OVCAR-4 ovarian; SK-OV-3 ovarian; IGROV1 ovarian; OVCAR-3 ovarian; HS 578T breast; NCI/ADR-RES ovarian; T-47D breast; MDA-MB-435 melanoma; SW-620 colon; MCF7 breast; HCT-116 colon; HCC-2998 colon; KM12 colon; BT-549 breast.
Holding throughout (assay): NCI-60 one-dose screen, 48 h (100 = growth as untreated, 0 = no growth, -100 = all killed)
What all share (settings): 10 µM unless noted

For `O=C(O)c1ccc(CO)o1`, the growth with SR leukemia is 100%; in the experiment on OVCAR-8 ovarian it was 95.5%; in the experiment on OVCAR-5 ovarian, 108%; in the experiment with OVCAR-4 ovarian it was 98.3%; in the experiment with SK-OV-3 ovarian it was 116%; in the experiment with IGROV1 ovarian, 109%. Further, the growth in the experiment with OVCAR-3 ovarian is 112%; in the experiment with HS 578T breast, 106%; with NCI/ADR-RES ovarian it was 116%; in the experiment on T-47D breast it was 105%; in the experiment with MDA-MB-435 melanoma it was 109%; in the experiment on SW-620 colon, 104%. The growth was 84.1% in the experiment on MCF7 breast, 103% with HCT-116 colon, 111% in the experiment with HCC-2998 colon and 106% in the experiment on KM12 colon.
With `Clc1ccc(-c2nc(NCCc3ccccc3)nc3c(NCCc4ccccc4)cnn23)cc1`, the growth with SR leukemia was 72%; in the experiment with OVCAR-8 ovarian it was 47.5%; in the experiment on OVCAR-5 ovarian it was 91.2%; with OVCAR-4 ovarian, 7.73% (active); in the experiment with SK-OV-3 ovarian, 75.8%; in the experiment with IGROV1 ovarian, 71.5%. Moreover, the growth with OVCAR-3 ovarian is 48.9%; in the experiment on HS 578T breast it was 76.6%; in the experiment on NCI/ADR-RES ovarian it was 74.5%; in the experiment on T-47D breast it was 63.3%; in the experiment on BT-549 breast, 63.6%; in the experiment with MDA-MB-435 melanoma, 42.6%. In addition, the growth in the experiment on SW-620 colon is 33.5%; in the experiment on MCF7 breast, 31.1%; in the experiment on HCT-116 colon, 28.6%; in the experiment with HCC-2998 colon, 72.4%; in the experiment with KM12 colon, 70%.
For the compound `COc1ccc(OC)c(/C=C2\COc3ccc(O)c(O)c3C2=O)c1`, the growth is 7.03% (active) with SR leukemia; 24.7% in the experiment with OVCAR-8 ovarian; 31.9% in the experiment with OVCAR-5 ovarian; 27.4% with OVCAR-4 ovarian; 45.2% in the experiment on SK-OV-3 ovarian; 5.82% (active) with IGROV1 ovarian. Moreover, the growth was 1.23% (active) in the experiment with OVCAR-3 ovarian; 14.1% in the experiment with NCI/ADR-RES ovarian; 25.2% in the experiment on T-47D breast; 39% with BT-549 breast; 12.1% with MDA-MB-435 melanoma; 9.79% (active) with SW-620 colon. In addition, the growth in the experiment on MCF7 breast is 14.9%; in the experiment on HCT-116 colon, 3.33% (active); with HCC-2998 colon, 53.9%; in the experiment on KM12 colon it was 16.4%.
With `NS(=O)(=O)Oc1ccc(-c2sc3cc(O)ccc3c2C(=O)c2ccc(OCCN3CCCCC3)cc2)cc1`, the growth was 4.91% (active) in the experiment with SR leukemia; 63.9% in the experiment with OVCAR-8 ovarian; 87.2% with OVCAR-5 ovarian; 58.4% in the experiment on OVCAR-4 ovarian; 75.6% with IGROV1 ovarian; 62.6% in the experiment with OVCAR-3 ovarian. The growth in the experiment on HS 578T breast is 37.8%; in the experiment on NCI/ADR-RES ovarian, 80.4%; with T-47D breast it was 86.6%; with BT-549 breast it was 84.6%; in the experiment with MDA-MB-435 melanoma, -28% (active); in the experiment with SW-620 colon, 51.7%. Besides, the growth is 29.4% with MCF7 breast, 43.5% with HCT-116 colon, 59.5% with HCC-2998 colon and 65.3% in the experiment on KM12 colon.
With `Cl.Fc1c[c-]c(-c2ccccn2)c(F)c1.[Pt].c1ccc([PH+](C[PH+](c2ccccc2)c2ccccc2)c2ccccc2)cc1`, the growth is -25.4% (active) with SR leukemia; -19.6% (active) in the experiment on OVCAR-8 ovarian; -81.8% (active) in the experiment on OVCAR-5 ovarian; -93.4% (active) with OVCAR-4 ovarian; -75.9% (active) with IGROV1 ovarian; -93.8% (active) in the experiment on OVCAR-3 ovarian. The growth with HS 578T breast was -25.2% (active); with NCI/ADR-RES ovarian it was -38.8% (active); with T-47D breast it was -56.2% (active); with BT-549 breast, -85% (active); in the experiment on MDA-MB-435 melanoma it was -83.3% (active); in the experiment on SW-620 colon, -78.1% (active). Moreover, the growth in the experiment on MCF7 breast was -83.7% (active); in the experiment with HCT-116 colon, -83.4% (active); with HCC-2998 colon, -87.4% (active); in the experiment on KM12 colon, -82% (active).
Take `O=C1CCC(N2C(=O)c3cccc(NCCCC4CCN(CCNC(=O)c5cc6c(o5)C(=O)c5ccccc5C6=O)CC4)c3C2=O)C(=O)N1` (configuration not stated): the growth with SR leukemia is 14.5%; in the experiment with OVCAR-8 ovarian, 6.28% (active); with OVCAR-5 ovarian it was -98% (active); in the experiment on OVCAR-4 ovarian, -99.3% (active); with IGROV1 ovarian it was -50.3% (active); in the experiment with OVCAR-3 ovarian it was -90.9% (active). Further, the growth in the experiment on HS 578T breast is -25.8% (active); in the experiment on NCI/ADR-RES ovarian, 20.4%; with T-47D breast, -5.59% (active); with BT-549 breast, -96.2% (active); in the experiment with MDA-MB-435 melanoma, -97.1% (active); in the experiment with SW-620 colon, -77.9% (active). Besides, the growth is -65.4% (active) in the experiment on MCF7 breast, -56.9% (active) in the experiment on HCT-116 colon, -96% (active) with HCC-2998 colon and -79.2% (active) with KM12 colon.
Consider `N=C(N)c1ccc(-c2ccc(-c3ccc(Cl)cc3Cl)o2)nc1`, for which the growth in the experiment with SR leukemia is 1.87% (active); with OVCAR-8 ovarian, 1.36% (active); in the experiment on OVCAR-5 ovarian, 77.2%; in the experiment with OVCAR-4 ovarian it was 22.6%; in the experiment with IGROV1 ovarian, 25.4%; in the experiment with OVCAR-3 ovarian it was -3.34% (active). The growth in the experiment on HS 578T breast is -15.2% (active); in the experiment on NCI/ADR-RES ovarian, 71.6%; in the experiment with T-47D breast, 59.2%; in the experiment with BT-549 breast, 94.7%; with MDA-MB-435 melanoma, -92.1% (active); in the experiment with SW-620 colon, -68.7% (active). For the same compound, the growth is -54.6% (active) with MCF7 breast, -75.5% (active) in the experiment on HCT-116 colon, -34.3% (active) with HCC-2998 colon and -35.5% (active) in the experiment on KM12 colon.
In the case of `N#C/C(=C\c1ccc(Br)cc1)n1nnc2ccccc21`, the growth in the experiment on SR leukemia is 11.7%; in the experiment on OVCAR-8 ovarian it was 17.3%; in the experiment with OVCAR-5 ovarian it was 7.66% (active); in the experiment with IGROV1 ovarian it was 1.96% (active); in the experiment on OVCAR-3 ovarian, -31.8% (active); with HS 578T breast, 19.4%. Also, the growth in the experiment with NCI/ADR-RES ovarian was -6.66% (active); in the experiment on T-47D breast it was 24%; in the experiment with BT-549 breast, -1.46% (active); with MDA-MB-435 melanoma, -38.4% (active); in the experiment with SW-620 colon, -19.9% (active); with MCF7 breast it was 14.2%. Moreover, the growth was -44.2% (active) in the experiment with HCT-116 colon, -30.8% (active) in the experiment with HCC-2998 colon and 1.67% (active) in the experiment with KM12 colon.
For the compound `N=C(N)c1ccc(-c2ccc(-c3ccc(Cl)c(Cl)c3)o2)cc1`, the growth in the experiment on SR leukemia was -14.5% (active); in the experiment on OVCAR-8 ovarian it was 1.38% (active); in the experiment on OVCAR-5 ovarian, 39.9%; in the experiment on IGROV1 ovarian, -64.6% (active); in the experiment with HS 578T breast, 70.9%; in the experiment with NCI/ADR-RES ovarian it was 35.1%. Moreover, the growth in the experiment on T-47D breast is 64.3%; in the experiment on BT-549 breast it was 90%; in the experiment on MDA-MB-435 melanoma, -42.1% (active); with SW-620 colon, -73.6% (active); in the experiment with MCF7 breast, -68.9% (active); in the experiment with HCT-116 colon, -83% (active). Also, the growth was -75.7% (active) in the experiment on HCC-2998 colon and -84.2% (active) in the experiment with KM12 colon.
